KB-3-1 tox = KB-3-1 parental cell cytotoxicity; KB-3-1 viability, CellTiter-Glo ATP luminescence, 72 h; Potency, µM (series often up to 46.1 µM), actives largely listed as cytotoxic; 400,000 compounds, 1.4% hits; further: on the % scale 0 is the no-effect control and ±100 the full control effect; nearly all actives have a fitted effect of over 60% in size
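Cells are dispensed, compounds pinned in, plates held at 37 °C for 72 h, then CellTiter-Glo is added and luminescence read after 10 minutes. Cell line: parental KB-3-1 in phenol-red-free DMEM, 10% FBS.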
SW480 rerep = induces DNA re-replication in SW480 colon adenocarcinoma cells; SW480 DNA re-replication, Hoechst DNA content imaging, 48 h; Potency, µM (top dose mostly 46.1 µM), for the others: top-dose re-replication activation, actives largely listed as activators; 340,000 compounds, 1.8% hits; further: % of control where 0% means no effect; nearly all actives have a fitted effect of over 55% in size
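Image-based DNA-content assay: after two days of treatment, nuclei were labelled with the DNA dye Hoechst and imaged, and hits were compounds raising the count of nuclei showing high fluorescence intensity.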
MCF10A rerep = inducers of DNA re-replication in MCF 10A breast cells | MCF 10A DNA re-replication, Hoechst nuclear intensity, 48 h | AID 624296 | Potency, µM (doses to about 46.1 µM), for the others: top-dose activity, positive = re-replication, actives largely listed as activators | 350,000 compounds, 2.9% hits; further: % of control where 0% means no effect; nearly all actives have a fitted effect of over 50% in size
HT1080NT lethal = kills 2HG-producing HT-1080-NT fibrosarcoma cells. HT-1080-NT fibrosarcoma viability, CellTiter-Glo ATP luminescence, 48 h. 360,000 compounds, 1.6% hits. AID 686970. Potency, µM (series often up to 46.1 µM), without a hit: top-dose activity, negative = less viability, hits mostly cytotoxic;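 further: NT is the 2HG producing partner of a matched IDH1 knockdown line; 0% = DMSO-treated cells and -100% = media-only wells without cells; nearly all actives have a fitted effect of over 55% in size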
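Luminescent CellTiter-Glo readout after 48 hours of compound exposure at 37 degrees C defined viability of HT-1080-NT cells. Activity was normalized to DMSO wells and cell-free media wells; concentration-response curves were fitted and assigned curve classes.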
KB-V1 cytotox = kills drug-selected multidrug resistant KB-V1 cells; KB-V1 MDR cells viability, CellTiter-Glo, 72 h; Potency, µM (doses to about 46.1 µM), actives largely listed as cytotoxic; 400,000 compounds, 3.4% hits; AID 1347076; further: on the % scale 0 is the no-effect control and ±100 the full control effect; nearly all actives have a fitted effect of over 60% in size
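Cells of the MDR subline KB-V1 are plated, dosed with compound at multiple concentrations, and incubated 72 h at 37 degrees C; CellTiter-Glo is then added and luminescence read after 10 min.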
HT1080 IDH1KD tx = toxicity to HT-1080 IDH1 knockdown cells (counter line); HT-1080 IDH1 knockdown viability, ATP luminescence, 48 h; Potency, µM (top dose mostly 46.1 µM), inactives show at the highest dose activity, negative = toxicity, most hits filed as cytotoxic; 360,000 compounds, 2% hits;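 further: 0% = DMSO wells and -100% = cell-free medium wells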
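Using the IDH1-knockdown HT-1080 line run in the same batch and compound series as the NT line, viability after 48 h at 37 °C was determined by CellTiter-Glo luminescence and expressed as % activity.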
* marks the source's active call; other numbers are inactive results; i = inactive; ? = inconclusive; . = no result shown; [ ] = another dose, or the depositor's remark. Rows were chosen to be rich in hits. Some 7.9% of all compounds tested hit in one or more screens of this group. The call rests on the fitted dose curve; in most records, active means well fitted curve in the direction sought with a large enough effect; inconclusive means small, poorly fitted or top-dose-only effect, or another doubt; inactive means no such curve, though single readings can be large; an effect the other way counts as inactive or inconclusive. Potency means the concentration at half of the fitted maximal effect.

SMILES	KB-3-1 tox	SW480 rerep	MCF10A rerep	HT1080NT lethal	KB-V1 cytotox	HT1080 IDH1KD tx
COc1ccc(CCNC(=O)c2cnc3ccc(C)cn3c2=O)cc1OC	i	.	.	.	i	.
CCOc1cccc(C(=O)Nc2ccc(NC(=O)c3cc4ccccc4o3)c(OC)c2)c1	i	-1%	?	?	?	-12%
c1ccc(C2[C@H]3CN(Cc4cccnc4)[C@H](c4ccccc4)C34CC2(c2cccnc2)C4)cc1 (stereo not given in full)	?	-12%[9.22 µM]	?	?	21µM*	?
COc1ccc(C(CNC(=O)c2cc3c(s2)CCC(C)C3)N2CCCC2)cc1 (stereo not given)	21µM*	?	?	?	i	?
COC(=O)[C@]12CCCCC=C1N(Cc1ccc3c(c1)OCO3)C(=O)[C@H](CC(=O)N1CCC(c3ccccc3)CC1)C2	i	.	.	-24%	i	-13%
COc1cc(C(=O)Nc2nc(-c3cc(C)ccc3C)c(C)s2)ccc1OCC(=O)Nc1ccc(F)cc1	i	-7%	?	-8%	?	-11%
